# Compounds with a hit are over-represented: about 9% of the library has one in this group of screens.
# IMPase inh: qHTS Assay for Identifying the Cell-Membrane Permeable IMPase Inhibitors; 120,000 tested, under 10 active; inhibition (IP1 accumulation), % at 46.1 µM; CHO-M1 cells, IP1 accumulation, HTRF TR-FRET ratio; Inositol monophosphatase 1 (Rattus norvegicus), P97697; AID 901, 2007; active means well fitted curve in the direction sought with a large enough effect in the signal ratio, not every such curve was filed as active; inconclusive means small, poorly fitted or top-dose-only effect, or a change in a side signal; inactive means no such curve, though single readings can be large or run the other way; the % refers to the signal ratio;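 further: cells stimulated with carbachol in lithium chloride buffer; plate controls were DMSO basal wells for no effect and reference inhibitor wells for full effect; higher means more IMPase inhibition seen as more IP1 and lower FRET ratio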
# Target sequence (P97697 whole entry, looked up): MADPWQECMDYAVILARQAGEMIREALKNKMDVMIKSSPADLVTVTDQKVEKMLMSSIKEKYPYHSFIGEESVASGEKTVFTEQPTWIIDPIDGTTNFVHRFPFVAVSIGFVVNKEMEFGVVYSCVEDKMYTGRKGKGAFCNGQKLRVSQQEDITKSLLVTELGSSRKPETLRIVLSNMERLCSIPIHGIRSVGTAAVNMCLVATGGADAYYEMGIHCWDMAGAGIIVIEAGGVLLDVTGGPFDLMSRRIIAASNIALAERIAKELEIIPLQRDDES
#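 In this qHTS, compounds (final up to 46 uM) act on CHO-M1 cells that are then activated through the M1 receptor with carbachol, in pH 7.4 buffer containing 50 mM LiCl, for 30 min. IP1 accumulation is quantified by the IP-One immunoassay.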
# ALDH1A1 inh: qHTS Assay for Inhibitors of Aldehyde Dehydrogenase 1 (ALDH1A1); hit rate 7.3% among 220,000; Potency, µM (doses to about 75.3 µM), without a hit: at the top dose activity, negative = inhibition, usual class: inhibitors; AID 1030, 2008; Purified ALDH1A1, NADH fluorescence, propionaldehyde substrate; Aldehyde dehydrogenase 1A1 (Homo sapiens), P00352;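 further: potency means the concentration at half of the fitted maximal effect; plate controls were no enzyme wells and a reference inhibitor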
# HPGD inh: qHTS Assay for Inhibitors of HPGD (15-Hydroxyprostaglandin Dehydrogenase). purified HPGD, NADH fluorescence kinetic, PGE2 substrate. Potency, µM, for inactives: top-dose activity change, negative = inhibition, most hits filed as inhibitors. hit rate 4.3% among 150,000. 15-hydroxyprostaglandin dehydrogenase [NAD(+)] (Homo sapiens), P15428. AID 894, 2007; further: potency means the concentration at half of the fitted maximal effect
#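 20 nM HPGD preincubated 15 min at room temperature with compound in 50 mM Tris-HCl pH 8, 0.01% Tween 20. Started with 1 mM NAD+ and 30 uM prostaglandin E2; NADH fluorescence (360/450 nm) read 5 times over 30-s intervals, last minus first.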
# * = called active by the depositor; ? = inconclusive; nt = no result given. Unless noted, the call rests on the fitted dose curve; in most records, active means well fitted inhibition curve with a large enough effect (not every such curve was filed as active); inconclusive means small, poorly fitted or top-dose-only effect, or another doubt; inactive means no such curve, though single readings can be large or run the other way. Unless noted, on the % scale 0 is the no-effect control and ±100 the full control effect.
SMILES,IMPase inh,ALDH1A1 inh,HPGD inh
C#CC[N+]1(CC#Cc2ccccc2)CCOCC1,4,-31%,-15%
O=C(CN1CCOCC1)Nc1nc(-c2ccc3c(c2)CCN3S(=O)(=O)c2ccccc2)cs1,-1,8%,-22%
O=C(Nc1ccccc1)C1CC=CCC1C(=O)OCC1CCCO1 (stereo unspecified),7,-6%,-2%
Cc1cccc(N2CCN(CC(=O)NCC3CCCCC3)CC2)c1C,-7,-6%,1%
Nn1cc(-c2ccccc2)nc1SCC(=O)NCC(F)(F)F,nt,3%,nt
COC(=O)Nc1ccc(S(=O)(=O)N2CCCC(C(=O)Nc3cccc4c3OCCO4)C2)cc1 (stereo unspecified),-9,?,-4%
Nc1c2c3c(sc2nc(=O)n1N)CCCC3,nt,-5%,nt
COc1ccc(/C=C/C2=CC(C)(C)NC(=S)N2)cc1,nt,5.6µM*,nt
CCc1c(C)nc(SCC(=O)Nc2cccc(Br)c2)[nH]c1=O,11,-4%,3.5µM*
O=C(NCc1ccc2c(c1)OCO2)c1ccccc1,nt,8%,nt
O=C(CN1CCN(C(=O)c2ccco2)CC1)N1CCc2[nH]c3ccccc3c2C1,nt,10µM*,nt
Cc1ccc(N/N=C(/Sc2nnnn2-c2ccccc2)C(=O)c2ccccc2)cc1,nt,3.2µM*,-12%
COc1ccc(C)cc1NC(=O)C(OC(=O)c1ccc([N+](=O)[O-])o1)c1ccccc1 (stereo unspecified),nt,18µM*,-14%
CCCc1c(C(=O)Nc2ccc(N3CCOCC3)cc2)cnn1-c1ccccc1,nt,3.2µM*,nt
CN(C)CCCN1C(=O)C2CCc3[nH]c4ccccc4c3C2C1=O (stereo unspecified),nt,1%,nt
Cn1cc(-c2nc3cnc(N4CCOCC4)nc3n(CCC#N)c2=O)c2ccccc21,nt,14%,nt
COc1ccc(-c2nc(S(=O)(=O)c3ccccc3)c(N3CCC(C)CC3)o2)cc1,-2,nt,nt
Cc1ccc(NCC(=O)c2ccc([N+](=O)[O-])cc2)cc1,nt,7.9µM*,nt
Cc1cc(C)n(-c2nc3ccccc3nc2Nc2cccc(C(=O)NCCc3ccccc3)c2)n1,1,nt,nt
COc1ccc(CCNC(=O)CSc2n[nH]c(C)c2[N+](=O)[O-])cc1OC,nt,28µM*,nt
CN(CC(=O)Nc1ccc(OC(F)(F)F)cc1)C1CCCCC1,nt,-15%,nt
COc1ccc(CNC(=O)CN(c2ccccc2)S(=O)(=O)N(C)C)cc1,-8,1%,nt
O=c1c(Cc2ccc(F)cc2)c(O)ccn1CCCN1CCOCC1,nt,4%,nt
COc1ccc(NCc2nnc(SCC(=O)Nc3cc(C)cc(C)c3)o2)cc1,-2,3.2µM*,-29%
Cc1ccc(-n2c(Cc3cccn3C)nnc2SCC(=O)Nc2nnc(C)s2)cc1,-16,6%,-10%
SMILES,IMPase inh,ALDH1A1 inh,HPGD inh
O=C(CSc1nnc(Cc2cccs2)n1Cc1ccco1)Nc1ccc(Cl)cc1Cl,16,?,-20%
Cc1ccc(C2NC(=S)NC3=C2C(=O)CC(C)(C)C3)cc1 (stereo unspecified),-6,0.79µM*,-19%
CCOc1ccc(-n2ccnc2SCC(=O)Nc2cc(C)on2)cc1,nt,4%,nt
O=C(c1ccc(N2CCCCC2)c([N+](=O)[O-])c1)N1CCOCC1,4,1%,-15%
COc1ccc(C(C(=O)NC2CCCCC2)N(CC2CCCO2)C(=O)CNC(=O)c2ccco2)cc1 (stereo unspecified),11,3%,-7%
N#C/C(=C\c1ccccc1OCc1ccc(C(=O)O)cc1)C(=O)Nc1ccc(O)cc1,nt,5.6µM*,nt
COC1=C(C(=O)c2ccccc2)C(=O)C2(CC=C(C)C)C[C@H](C(=O)OCC(F)(F)F)C(C)(C)[C@@]1(CC=C(C)C)C2=O (tested in a mixture with another compound),nt,-8%,-12%
O=C(CCC(=O)NC1CCCCC1)N/N=C/c1ccncc1,nt,9%,nt
O=C(COc1ccccc1)N1CCN(c2ncnc3c2cnn3-c2ccccc2)CC1,6,7.1µM*,-12%
O=C(CSc1ncn[nH]1)c1ccc2c(c1)OCO2,5,-3%,-11%
COc1ccc2nc(N3CCCCC3)c(C#N)cc2c1,-3,?,-16%
COCCNC(=O)c1ccc(-n2c(=O)c(=O)[nH]c3ccccc32)cc1,nt,-1%,-21%
Cc1ccccc1NC(=O)C(NC1CCCCC1)C(C)C (stereo unspecified),nt,-4%,nt
Nc1cc2c(cc1O)CCCC2,nt,2.2µM*,nt
O=C(CNC(=O)c1cccs1)N/N=C/c1ccco1,nt,-15%,nt

# Screens (PubChem BioAssay)
